Source: PubChem
Algae TAG accum: increases triacylglycerol in Chlamydomonas reinhardtii; actives 0.84% (n = 44,000); Chlamydomonas reinhardtii TAG, Nile Red fluorescence, 72 h; calls only at 10 µM (by protocol); call rule not given here;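 note: hits raise Nile Red signal meaning more stored TAG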
Numbers without * were called inactive. The full list was thinned out, with hits kept by preference.

For O=[N+]([O-])c1ccccc1S(=O)(=O)N1CCN(CC2CC3C=CC2C3)CC1 (stereo not given) the results were Algae TAG accum inactive.
CC(NC(=O)c1ccccc1[N+](=O)[O-])C1CC2CCC1C2 (stereo not given) was read as Algae TAG accum inactive.
For COc1cc(Cl)c(S(=O)(=O)NCCCN2CCOCC2)cc1Cl the results were Algae TAG accum active.
`COc1ccc(-c2ccccc2)cc1NCc1cccs1` gave Algae TAG accum inactive.
Screening O=C(c1ccc(F)cc1)N1CCN(CC2CC3C=CC2C3)CC1 (stereo not given) returned Algae TAG accum inactive.
For Cc1ccc(C(=O)c2ccc(N3CCN(C)CC3)c(F)c2)cc1C the results were Algae TAG accum active.
For COc1cc(C(=O)N2CCN(Cc3ccc(OC)c(OC)c3OC)CC2)cc(OC)c1OC the results were Algae TAG accum inactive.
CC(=O)C1=C(C)NC(SCC(=O)c2ccccc2Cl)=C(C#N)C1c1sccc1C (stereo not given) was read as Algae TAG accum inactive.
O=C(Nc1ccccn1)c1ccc([N+](=O)[O-])cc1 was read as Algae TAG accum inactive.
Screening CCOc1ccc(CN2CCC(C(=O)N(CCO)Cc3ccccc3)CC2)cc1 returned Algae TAG accum inactive.
COc1cc(OC)c(OC)cc1CN1CCN(c2cc(C)ccc2C)CC1 was read as Algae TAG accum inactive.
O=S(=O)(NCc1ccc2c(c1)OCO2)c1cc(Cl)ccc1Cl was read as Algae TAG accum inactive.
For C1=CC2CC1CC2CN1CCN(Cc2ccccc2)CC1 (stereo not given) the results were Algae TAG accum active.
`Cc1ccc(C(=O)Nc2cc([N+](=O)[O-])ccc2C)c(Cl)c1` gave Algae TAG accum inactive.
`CC(C)NC(=O)c1ccccc1NC(=O)c1ccccc1` gave Algae TAG accum inactive.
`O=C(CN1CCCCC1)NC12CC3CC(CC(C3)C1)C2` gave Algae TAG accum active.
`C=CCNC(=O)CN(c1ccc(OCC)cc1)S(=O)(=O)c1ccccc1` gave Algae TAG accum inactive.
For Cn1c(=O)c2c(ncn2CC(=O)N2CCN(Cc3ccccc3)CC2)n(C)c1=O the results were Algae TAG accum inactive.
Screening Cc1ccc(C2C(=C(O)c3ccc(F)cc3)C(=O)C(=O)N2CCN2CCOCC2)cc1 (stereo not given) returned Algae TAG accum inactive.
Screening COc1cccc(N2CCN(C3CCCC(C)C3)CC2)c1 (stereo not given) returned Algae TAG accum active.
For COc1cccc(CN2CCN(C(=O)c3cc(OC)c(OC)c(OC)c3)CC2)c1OC the results were Algae TAG accum active.
Screening CCc1ccc(OCCOCCN2CCOCC2)cc1 returned Algae TAG accum active.
CCOc1ccc(N2C(=O)CC(Sc3nc(C)c4cc(OC)ccc4n3)C2=O)cc1 (stereo not given) was read as Algae TAG accum inactive.
O=C(CCC1CCCC1)N1CCNCC1 was read as Algae TAG accum inactive.
`COc1ccc(N2CC(C(=O)NCC(C)C)CC2=O)cc1` (stereo not given) gave Algae TAG accum inactive.
For c1ccc(CCN2CCN(Cc3ccccc3)CC2)cc1 the results were Algae TAG accum inactive.
`CC(CNC(=O)c1ccc(F)cc1)CN(C)C` (stereo not given) gave Algae TAG accum inactive.
`Cc1ccc(S(=O)(=O)N2CCC(C(=O)N3CCCC3)CC2)cc1` gave Algae TAG accum inactive.
COc1cc(CN2CCN(C3CCN(Cc4ccccc4)CC3)CC2)cc(OC)c1O was read as Algae TAG accum inactive.
For COCc1cc(=O)[nH]c(N=C(N)Nc2cccc(Cl)c2C)n1 the results were Algae TAG accum inactive.
Screening CN1CCN(CCCc2ccccc2)CC1 returned Algae TAG accum inactive.
COc1cc([N+](=O)[O-])ccc1NC(=O)c1ccc(C)c(C)c1 was read as Algae TAG accum inactive.
For Cc1ccc(C(=O)NCC(O)c2ccccc2)cc1 (stereo not given) the results were Algae TAG accum inactive.
For COc1ccc(CNc2ccc(F)cc2C)cc1 the results were Algae TAG accum inactive.
`CC1(C)Oc2ccc(NC(=O)Cc3ccc(F)cc3)cc2O1` gave Algae TAG accum inactive.
For O=C(Nc1ccccc1C(=O)Nc1ccccc1Cl)c1ccncc1 the results were Algae TAG accum active.
Screening CC1(C)CC(=O)C2=C(C1)N=C1c3ccccc3C(=O)C1C2c1cccs1 (stereo not given) returned Algae TAG accum inactive.
`CCOc1ccc(C(=O)Nc2cccc(CC)c2)cc1` gave Algae TAG accum inactive.
